Values joined by “and” are separate entries in the source; they are usually repeats but may differ in a detail not shown here. Equal entries are not always repeated. The panel holds about 83,000 compounds, 20% with a hit somewhere; the sample as a whole holds those more often.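 Cell lines were cultured in 96-well plates, exposed to a single compound concentration, and assessed for percent growth 48 hours later.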 Active and inactive are the calls of the source. The calls were made as follows: active = growth percent below 10; inactive = the rest. Where a SMILES comes first, the peptide text is derived from it. [ ]: non-standard residue; d: D form. ξ: configuration not given here. ξD = NC(CC(=O)O)C(=O)O
How the values were obtained:
Assay in all cases: NCI-60 one-dose screen, 48 h (100 = growth as untreated, 0 = no growth, -100 = all killed)
Conditions in all cases: 10 µM unless noted
T-47D breast = test system: T-47D breast
MDA-MB-435 melanoma = test system: MDA-MB-435 melanoma
SW-620 colon = test system: SW-620 colon
MCF7 breast = test system: MCF7 breast
HCT-116 colon = test system: HCT-116 colon
HCC-2998 colon = test system: HCC-2998 colon
KM12 colon = test system: KM12 colon
BT-549 breast = test system: BT-549 breast

Measured: growth

O=[n+]1c2ccccc2n([O-])c2cc(Cl)ccc21
inactive: T-47D breast 46.8% | MDA-MB-435 melanoma 100% | SW-620 colon 53.2% | MCF7 breast 28.2% | HCT-116 colon 28.7% | HCC-2998 colon 93.5% | KM12 colon 79%

COC(=O)c1ccc(=O)c2nc3/c(=C/O)c(O)cc(=O)c3[nH]c12
active: MCF7 breast 2.95% | HCT-116 colon -19%
inactive: T-47D breast 25.6% | MDA-MB-435 melanoma 23.4% | SW-620 colon 29.5% | KM12 colon 31.1%

O=[N+]([O-])c1ccc2c(c1)Cc1ccccc1-2
inactive: T-47D breast 94% | MDA-MB-435 melanoma 99.4% | SW-620 colon 95.8% | MCF7 breast 94.8% | HCT-116 colon 91.3% | HCC-2998 colon 98.3% | KM12 colon 98.3%

CCOc1cc(F)c([N+](=O)[O-])cc1[N+](=O)[O-]
active: HCT-116 colon 9.26% | KM12 colon -44.7%
inactive: T-47D breast 24.5% | MDA-MB-435 melanoma 37.2% | SW-620 colon 19.8% | MCF7 breast 15.9% | HCC-2998 colon 98.7%

CCCCCCCCCCCCN1C(C)=CS/C1=C\C=C\c1scc(C)[n+]1CCCCCCCCCCCC
inactive: T-47D breast 13.8% | MDA-MB-435 melanoma 13.6% | SW-620 colon 30.7% | HCT-116 colon 17.7% | HCC-2998 colon 28.4% | KM12 colon 14.8%
active: MCF7 breast 7.9%

NNc1ccc(Cl)cc1Cl
inactive: T-47D breast 52% | MDA-MB-435 melanoma 96.6% | SW-620 colon 53.7% | MCF7 breast 74.8% | HCT-116 colon 87.1% | HCC-2998 colon 93.9% | KM12 colon 51.3%

COc1cc([C@@H]2c3cc4c(cc3[C@H](OC3OC5COC(c6ccccc6)OC5C(O)C3O)[C@H]3COC(=O)[C@H]23)OCO4)cc(OC)c1OC (stereo not given in full)
active: HCC-2998 colon -5.24%
inactive: T-47D breast 107% | MDA-MB-435 melanoma 22.7% | SW-620 colon 43.9% | MCF7 breast 10.5% | HCT-116 colon 12.3% | KM12 colon 42.9%

CCCCCCN(CCCCCC)CCCNc1nccc2ccccc12
active: T-47D breast -13.6% | MDA-MB-435 melanoma 0.549% | SW-620 colon 6.78% | MCF7 breast -28% | HCT-116 colon 8.24% | HCC-2998 colon -59.4% | KM12 colon 9.96%

CCCCCCCCCCCC1N=C(N)N=C(N)N1c1cccc(Br)c1 (stereo not given)
active: SW-620 colon -93.9% | MCF7 breast -87.8% | HCT-116 colon -100% | HCC-2998 colon -87.7% | KM12 colon -91.8%
inactive: T-47D breast 38.4% | MDA-MB-435 melanoma 22.4%

CCCCCC[C@@H](O)C/C=C\CCCCCCCC(=O)OCCOC
inactive: T-47D breast 94.3% | MDA-MB-435 melanoma 110% | SW-620 colon 102% | MCF7 breast 100% | HCT-116 colon 89.2% | KM12 colon 102%

CC(=O)C1Cc2ccccc2C1=O (stereo not given)
inactive: T-47D breast 101% | MDA-MB-435 melanoma 103% | SW-620 colon 101% | MCF7 breast 95.4% | HCT-116 colon 103% | HCC-2998 colon 108% | KM12 colon 102%

Fc1ccc(NCCS)cc1
inactive: T-47D breast 103% | MDA-MB-435 melanoma 107% | SW-620 colon 102% | MCF7 breast 90% | HCT-116 colon 111% | HCC-2998 colon 96.7% | KM12 colon 98.3%

CC1(O)CCCCCC1
inactive: T-47D breast 97% | MDA-MB-435 melanoma 103% | SW-620 colon 100% | MCF7 breast 96.8% | HCT-116 colon 99.4% | HCC-2998 colon 98.8% | KM12 colon 106%

O=C(Cc1ccccc1)C(F)(F)F
inactive: T-47D breast 95.4% | MDA-MB-435 melanoma 104% | SW-620 colon 108% | MCF7 breast 103% | HCT-116 colon 95.5% | KM12 colon 103%

CCC(C)C(N)C(=O)NC(CC(N)=O)C(=O)NC(CC(C)C)C(=O)NC(CCCCN)C(=O)NC(C)C(=O)NC(CC(C)C)C(=O)NC(C)C(=O)NC(C)C(=O)NC(CC(C)C)C(=O)NC(C)C(=O)NC(CCCCN)C(=O)NC(CCCCN)C(=O)NC(C(=O)NC(CC(C)C)C(N)=O)C(C)CC (stereo not given)
inactive: T-47D breast 93.9% | MDA-MB-435 melanoma 77.7% | SW-620 colon 103% | MCF7 breast 97.4% | HCT-116 colon 82.5% | KM12 colon 90.2%

CCSc1nc2ccccc2o1
inactive: T-47D breast 106% | MDA-MB-435 melanoma 111% | SW-620 colon 106% | MCF7 breast 99.5% | HCT-116 colon 111% | HCC-2998 colon 117% | KM12 colon 108%

CN(C)c1ccc(C(=C2C=CC(=[N+](C)C)C=C2)c2ccc(N(C)C)cc2)cc1
active: T-47D breast -19.2% | MDA-MB-435 melanoma -82.6% | SW-620 colon -67.2% | MCF7 breast -71.6% | HCT-116 colon -83.3% | HCC-2998 colon -91.6% | KM12 colon -95.6%

CCOC(=O)c1cc(CC)sc1NC(=O)CC(C)=O
inactive: T-47D breast 34.8% | MDA-MB-435 melanoma 68.8% | SW-620 colon 49.7% | MCF7 breast 15.9% | HCT-116 colon 26.5% | HCC-2998 colon 69.4% | KM12 colon 47.1%

c1ccc(-c2cccc(-c3ccccn3)n2)nc1
inactive: T-47D breast 38.1% | MDA-MB-435 melanoma 33.9% | SW-620 colon 29.6% | MCF7 breast 14.1% | HCC-2998 colon 18.7% | KM12 colon 27.6%
active: HCT-116 colon 6.59%

O=C(C[P+](c1ccccc1)(c1ccccc1)c1ccccc1)c1ccccc1
inactive: T-47D breast 89.9% | MDA-MB-435 melanoma 98.5% | SW-620 colon 97.3% | MCF7 breast 90.6% | HCT-116 colon 76.8% | HCC-2998 colon 93.9% | KM12 colon 101%

CN(C)c1ccc(/C=C/c2sc3ccc4ccccc4c3[n+]2C)cc1
active: T-47D breast -10.9% | MDA-MB-435 melanoma -34.8% | SW-620 colon -63.9% | MCF7 breast -9.73% | HCT-116 colon -71.8% | HCC-2998 colon -91.5% | KM12 colon -63%

CC(O)C(O)C(O)C(O)C(O)C(=O)NNc1ccccc1 (stereo not given)
inactive: T-47D breast 76.4% | MDA-MB-435 melanoma 86.4% | SW-620 colon 75.6% | MCF7 breast 88.1% | HCT-116 colon 87.6% | HCC-2998 colon 95.1% | KM12 colon 85.7%

O=C(Cc1nc2cc(Cl)c(Cl)cc2nc1CC(=O)c1ccccc1)c1ccccc1
inactive: BT-549 breast 52% | MDA-MB-435 melanoma 67.4% | SW-620 colon 92.6% | HCT-116 colon 56.8% | HCC-2998 colon 92.8% | KM12 colon 77.3%
active: MCF7 breast 9.51%

CN(Cc1ccccc1)c1ccc(SC#N)cc1
inactive: BT-549 breast 43.9% | MDA-MB-435 melanoma 94.7% | SW-620 colon 85.3% | MCF7 breast 76.3% | HCT-116 colon 39.5% | HCC-2998 colon 89.8% | KM12 colon 40.4%

Oc1ccccc1N=Cc1ccccc1
inactive: BT-549 breast 79.7% | MDA-MB-435 melanoma 87% | SW-620 colon 85.1% | MCF7 breast 74.3% | HCT-116 colon 69.4% | HCC-2998 colon 100% | KM12 colon 74.1%

COc1c(/C=C/C=O)cc2c(c1OC)OCO2
active: MCF7 breast -30% [100 µM] and -83.3% [100 µM]

CCOC(=O)NC(/C=C/c1ccccc1)NC(=O)OCC
inactive: MDA-MB-435 melanoma 106% | SW-620 colon 100% | MCF7 breast 101% | HCT-116 colon 93.6% | HCC-2998 colon 112% | KM12 colon 107%

NCC(=O)NC(CC(=O)O)C(=O)O (stereo not given) (H-Gly-[ξD]-OH)
inactive: MDA-MB-435 melanoma 99.5% | SW-620 colon 98.9% | MCF7 breast 100% | HCT-116 colon 106% | HCC-2998 colon 110% | KM12 colon 107%

CCOC(=O)c1c(C)[nH]c2ccc(O)cc12
inactive: MDA-MB-435 melanoma 100% | SW-620 colon 105% | MCF7 breast 83.4% | HCT-116 colon 103% | HCC-2998 colon 107% | KM12 colon 86.4%
